A selection: hits, their analogues and other compounds. The true share with any hit is near 2.6%.
TAG inh: triacylglycerol accumulation inhibition | H9c2 cells, Nile Red lipid (TAG) fluorescence; cells loaded with 200 µM oleic acid | inhibition, % at 12.5 µM | actives 0.66% (n = 230,000);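 active = pattern-corrected inhibition of lipid staining of at least 50% with the nuclear-stain viability signal not falling by more than 50%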;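 note: 0% = DMSO wells and 100% = triacsin C control wells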
COUP-TFII inh: inhibitors of human COUP-TFII (NR2F2). HEK293T NGFI-A luciferase reporter, luminescence. inhibition, % at 8.6 µM. actives 0.7% (n = 370,000). AID 686940;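 active = inhibition above a per-plate cutoff, mean inhibition of test wells between control levels plus 3 SD, cut at about 38% in these data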;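 note: cells cotransfected with COUP-TFII expression vector driving the NGFI-A reporter; 0% = median of COUP-TF2 test wells and 100% = reporter-only cells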
Target sequence (P24468 whole entry, looked up): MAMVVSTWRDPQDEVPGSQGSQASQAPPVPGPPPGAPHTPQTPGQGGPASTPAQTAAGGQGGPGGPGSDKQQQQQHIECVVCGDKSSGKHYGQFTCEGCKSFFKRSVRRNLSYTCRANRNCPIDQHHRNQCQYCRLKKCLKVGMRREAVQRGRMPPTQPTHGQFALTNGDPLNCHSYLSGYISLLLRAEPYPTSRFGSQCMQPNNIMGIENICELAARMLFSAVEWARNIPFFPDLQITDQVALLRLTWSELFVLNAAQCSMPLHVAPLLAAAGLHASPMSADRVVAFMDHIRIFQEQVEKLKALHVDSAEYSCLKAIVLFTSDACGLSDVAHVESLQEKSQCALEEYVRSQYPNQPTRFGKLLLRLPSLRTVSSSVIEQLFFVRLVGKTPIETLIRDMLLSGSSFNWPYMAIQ
Jurkat NFkB inh: lowers PMA/ionomycin-induced NF-kB signal in Jurkat cells; PMA/ionomycin-induced NF-kB luciferase reporter, luminescence; inhibition, % at 4 µM; actives 0.53% (n = 330,000); AID 435003; in the data active = inhibition above about 50%
697 NFkB inh: inhibitors of the PMA/ionomycin-induced NF-kB reporter in 697 B cells | actives 0.33% (n = 330,000) | inhibition, % at 4 µM | 697 B-cell NF-kB luciferase reporter, 16 h | AID 435022; in the data active = inhibition above about 35%
H9c2 protect: protects H9c2 cardiomyocytes from peroxide injury | H2O2 injury protection, ATPLite, 2 h | AID 588492 | protection from H2O2 cell death, % at 20 µM | actives 0.63% (n = 360,000);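 active = compounds giving at least 50% protection of heart cells from peroxide-induced death in the single-dose screen, raw or plate-pattern-corrected value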;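 note: 0% = DMSO wells with peroxide and 100% = DMSO wells without peroxide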
Gli-Sufu antag: antagonists of Gli-Sufu signaling; Sufu-KO-LIGHT fibroblasts, Gli luciferase reporter luminescence; inhibition, % at 5 µM; actives 0.74% (n = 340,000);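 active = inhibition above about 55%, limit read from the data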;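 note: 0% = DMSO-treated cells and 100% = wells with medium but no cells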
Jurkat NFkB conf: inhibitors of the PMA/ionomycin-induced NF-kB reporter in Jurkat cells, retest; shares compounds with Jurkat NFkB inh; Jurkat NF-kB luciferase, 16 h; inhibition, % at 4 µM; actives 27% (n = 2,700); AID 435020;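 active = inhibition reaching about 45% at 4 µM in either replicate, limit read from the data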;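 note: plate controls were PMA/ionomycin stimulated DMSO wells for no effect and unstimulated DMSO wells for full effect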
The depositor's hits bear a star; nt = no result shown.

SMILES | TAG inh | COUP-TFII inh | Jurkat NFkB inh | 697 NFkB inh | H9c2 protect | Gli-Sufu antag | Jurkat NFkB conf
O=C(NCC1COCCO1)C1CCN(S(=O)(=O)c2ccc(Br)s2)CC1 (stereo not drawn) | nt | 9 | nt | nt | nt | nt | nt
Cc1cnc(NC(=O)c2sc3ccccc3c2Cl)s1 | -1 | -60 | -57 | -179 | -10 | -94 | nt
Cc1cccc(Nc2nc(N3CCOCC3)nc(N3CCOCC3)n2)c1 | nt | -23 | -25 | 31 | 5 | 22 | nt
CC(C)CN1C(=O)C[C@@]2(C(=O)N(C)c3ccc(NC(=O)c4cc(F)ccc4F)cc32)C1c1ccccc1 (stereo partly drawn) | nt | -14 | nt | nt | nt | nt | nt
Fc1ccccc1OCCSc1nnnn1-c1ccccc1 | nt | -20 | -174 | -160 | -9 | -89 | -139
NC1=NC[C@H](c2ccccc2)N1CCc1cc(C(F)(F)F)cc(C(F)(F)F)c1 | 43 | -8 | 71* | -17 | -5 | 21 | 13
CCOC(=O)CSc1nc2ccc(C)cc2cc1C#N | nt | -46 | -147 | -110 | -6 | -4 | nt
COC(=O)C1CN(Cc2ccccc2)CCS(=O)(=O)N1Cc1cn(Cc2ccccc2)nn1 (stereo not drawn) | nt | -6 | nt | nt | nt | nt | nt
O=C(Nc1ccc(N2CCOCC2)cc1)c1ccc(Cl)c(S(=O)(=O)N2CCCCC2)c1 | -13 | 5 | 51* | 27 | -22 | 39 | 57*
C/C(=N/NC(=O)c1ccc(C(C)(C)C)cc1)c1ccccn1 | 50 | 8 | 100* | -143 | 18 | 65* | 0
Cc1ccc(NC(=O)CCn2cnc3cc(C)c(C)cc32)cc1 | nt | 23 | 2 | 6 | -1 | 15 | nt
COc1cc(NCCCCCCCN)c2ncccc2c1 | nt | nt | 93* | -44 | -13 | -15 | 60*
CCCCNc1c(-c2ccc(SC3CCCCC3)cc2)nc2ccccn12 | 32 | -57 | -178 | -37 | -23 | -63 | -100
O=C(Nc1ccc(Br)cc1)c1cc(-c2ccncc2)nc2ccccc12 | 24 | 12 | 57* | -32 | -1 | -4 | 28
Cn1cccc1C(=O)Nc1nc(-c2ccccn2)cs1 | nt | -41 | -83 | -161 | 37 | -80 | nt
Cc1cc(C(=O)COc2cccc([N+](=O)[O-])c2)c(C)n1C1CC1 | 2 | -47 | -57 | -106 | -3 | -69 | nt
Cc1cc(C)c2c(N)c(C(=O)Nc3ccc(F)cc3)sc2n1 | nt | -32 | -155 | -154 | -8 | -78 | -32
CCSC1=NCCN1C(=O)Cc1ccc(-c2ccccc2)cc1 | -4 | -8 | 12 | -8 | -9 | -8 | nt
Oc1cccc2ccc(/C=C/c3cccs3)nc12 | nt | -30 | -189 | -177 | 16 | 7 | -146
COc1ccccc1-c1nnc(Nc2nc3c(OC)cccc3s2)o1 | 67* | -27 | 88* | -110 | 1 | 89* | 34
Cc1noc(C)c1CSc1nc2ccccc2c(=O)n1-c1ccccc1 | 18 | -23 | 54* | -6 | 27 | 20 | 45
CCO[C@H]1OC(C(=O)NCc2nc3ccccc3[nH]2)=C[C@@H](C2CC2)[C@@H]1CCCO | nt | -18 | 61* | -11 | 4 | 15 | 46
COc1ccc(NC(=O)COc2ccc(/C=N/NC(=O)c3cccnc3)cc2OC)cc1 | nt | -6 | -14 | 13 | 39 | -1 | nt
Cc1cc(C(=O)Nc2sc3c(c2C#N)CCC(C)C3)cs1 (stereo not drawn) | nt | -29 | -165 | -114 | -4 | -29 | -108
Cn1c(/C=C/c2ccccc2)nc2ccccc2c1=O | nt | 0 | -56 | -44 | 8 | 24 | nt
SMILES | TAG inh | COUP-TFII inh | Jurkat NFkB inh | 697 NFkB inh | H9c2 protect | Gli-Sufu antag | Jurkat NFkB conf
COc1ccc(C(=O)Nc2ccc([N+](=O)[O-])cn2)c(OC)c1 | -1 | -47 | -167 | -223 | -6 | -77 | -95
O=C(NCc1cccc(C(F)(F)F)c1)O[C@H]1CC[C@@]23CCCN2C(=O)CCC[C@H]3C1 | nt | 25 | nt | nt | nt | nt | nt
CC(C)CNc1cccc2c1S(=O)(=O)N(Cc1cn(Cc3ccc(C(F)(F)F)cc3)nn1)Cc1ccccc1O2 | nt | 4 | nt | nt | nt | nt | nt
CCN(CC)S(=O)(=O)c1ccc(C)c(NC(=O)CNc2cccc(S(=O)(=O)N3CCOCC3)c2)c1 | 19 | 1 | 16 | 4 | -2 | 9 | nt
N/C(=N\OC(=O)c1ccc(Cl)cc1Cl)c1cccnc1 | nt | -32 | -119 | -129 | -29 | -79 | nt
[O-][n+]1onc2c1CCc1c-2nn(-c2ccccc2Cl)[n+]1[O-] | nt | -2 | 59* | -12 | -2 | 2 | 12
O=C(Nc1cccc(C(F)(F)F)c1)c1sc(Cl)nc1C(F)(F)F | nt | 2 | 97* | -207 | -15 | 14 | 71*
COc1ccc(C(=O)Nc2ccc(NC(=O)c3cccs3)cc2)cc1Cl | nt | -16 | -8 | -1 | -1 | 6 | nt
C[C@H](CO)N1C[C@H](C)[C@@H](CN(C)C(=O)c2ccncc2)OCc2cn(nn2)CCCC1=O | nt | -14 | nt | nt | nt | nt | nt
COC(=O)Cc1ccc2sc(-c3ccccc3)nc2c1 | -2 | -35 | -156 | -93 | -17 | -77 | -99
COc1ccccc1-c1cc(C(=O)N/N=C/c2sccc2C)c2ccccc2n1 | -17 | -6 | 16 | 10 | 18 | 1 | nt
CN1CCN(C(=O)c2ccc(CSc3ccc(Cl)cc3)cc2)CC1 | nt | 2 | -13 | -13 | -9 | 16 | nt
COc1ccc(C2=NOC(C(=O)NCc3cccs3)C2)cc1OC (stereo not drawn) | nt | 0 | 50* | -99 | nt | -3 | 44
Cc1cc2c(cc1C)C(c1cc(Br)ccc1F)CC(=O)N2 (stereo not drawn) | 2 | 4 | 57* | -27 | -6 | -5 | 16
Cc1[nH]n(-c2ccccc2)c(=O)c1/C=N/Nc1nncc(-c2ccccc2)n1 | nt | -17 | 55* | -17 | -18 | 85* | 40
Cc1ccsc1S(=O)(=O)n1c(CN2CCOCC2)nc2ccccc21 | nt | 13 | nt | nt | nt | nt | nt
N=c1c(C(=O)NC2CCCC2)cc2c(=O)n3ccccc3nc2n1CCCN1CCOCC1 | nt | -9 | 8 | -6 | 9 | 24 | nt
Cc1ccc(-c2nnc(SCC(=O)c3ccc(O)c(O)c3)n2-c2ccc(Cl)cc2)cc1 | nt | 6 | nt | nt | nt | nt | nt
O=C(/C=C/c1cccc(F)c1)N1CCc2ccccc21 | nt | -33 | -197 | -245 | -13 | -130 | -140
CC(=O)Oc1ccc(-c2csc(Nc3cccc(C)n3)n2)cc1 | nt | -32 | -151 | -135 | 2 | -70 | -80
C=C(C)COc1ccc(-c2[nH]ncc2-c2ccc(OC)c(OC)c2)c(O)c1 | 10 | 17 | 64* | -60 | -19 | 6 | 62*
O=C(OC12CCCN(C1)/C(=C/c1cccc(Cl)c1)C2)c1ccco1 (stereo not drawn) | nt | -1 | nt | nt | nt | nt | nt
COc1ccc(OC)c(Nc2cc(C)nc3ccccc23)c1 | 12 | 21 | 67* | -37 | -6 | 14 | 10
COc1ccc(OCC(=O)Nc2ccccc2C(=O)NC2CC2)cc1 | 3 | -2 | 0 | -57 | 8 | -6 | nt
COc1ccc(S[C@]2(C(=O)N(C)C)CC(=O)N(C(=O)c3ccccc3)[C@@H]2c2ccc(OC)cc2)cc1 | nt | 16 | nt | nt | nt | nt | nt
CCC(=O)c1ccc(OCC(=O)Nc2ccccc2N2CCCCC2)cc1 | -10 | 8 | 51* | -11 | -4 | 7 | 11

Source: PubChem (several laboratories)
